# Experimental data reported in the supplement of paper PMC10849652.
# The full data set covers some 7,900 targets. This sample favours those with a hit. About 0.6% of all pairs of compound and target were hits. A number with no mark means an inactive call.
# Assays:
# Assay in all cases: log2 fold change, soluble protein after heating vs DMSO (PISA); higher = thermal stabilisation; K562 cells, 10 uM, 30 min; active = over 0.2 and 3.5 SD of the protein, either way, in both replicates (recomputed)
# [1] = compound: COC1=CC=C(C=C1)CN2C=CC3=C2C=C(C=C3)C(=O)NO
# Outline: (§1)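 K562 cells at 2×10^6 cells/mL were exposed to 10 μM compound for 30 min, then aliquots were heated for 3 min across 48°C-58°C, pooled, and extracted in PBS containing 0.5% NP-40 at 4°C. The supernatant after 21,000xg for 90 min was taken as soluble protein and measured by TMTpro 16plex LC-MS/MS with channel sums equalised. Thermal stability is reported relative to control samples, with values from duplicates. Fold changes are given on a log2 scale.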
# filanesib = compound: CON(C)C(=O)N1N=C(c2cc(F)ccc2F)S[C@@]1(CCCN)c1ccccc1 [filanesib]
# Outline: as §1
# zotarolimus = compound: CO[C@H]1C[C@@H]2CC[C@@H](C)[C@@](O)(O2)C(=O)C(=O)N2CCCC[C@H]2C(=O)O[C@H]([C@H](C)C[C@@H]2CC[C@H](n3cnnn3)[C@H](OC)C2)CC(=O)[C@H](C)/C=C(\C)[C@@H](O)[C@@H](OC)C(=O)[C@H](C)C[C@H](C)/C=C/C=C/C=C/1C [zotarolimus]
# Outline: as §1
# idasanutlin = compound: COc1cc(C(=O)O)ccc1NC(=O)[C@@H]1N[C@@H](CC(C)(C)C)[C@](C#N)(c2ccc(Cl)cc2F)[C@H]1c1cccc(Cl)c1F [idasanutlin]
# Outline: as §1
# alisertib = compound: COc1cc(Nc2ncc3c(n2)-c2ccc(Cl)cc2C(c2c(F)cccc2OC)=NC3)ccc1C(=O)O [alisertib]
# Outline: as §1
# [2] = compound: COc1cc2nc(-c3cc(F)ccc3O)nc(N[C@@H]3CNC[C@H]3C(C)(C)O)c2cc1OC
# Outline: as §1
# gefitinib = compound: COc1cc2ncnc(Nc3ccc(F)c(Cl)c3)c2cc1OCCCN1CCOCC1 [gefitinib]
# Outline: as §1
# [3] = compound: COc1cccc2cc(-c3nc([C@H]4CC[C@H](C(=O)O)CC4)n4ncnc(N)c34)[nH]c12
# Outline: as §1
# lapatinib = compound: CS(=O)(=O)CCNCc1ccc(-c2ccc3ncnc(Nc4ccc(OCc5cccc(F)c5)c(Cl)c4)c3c2)o1 [lapatinib]
# Outline: as §1
# pictilisib = compound: CS(=O)(=O)N1CCN(Cc2cc3nc(-c4cccc5[nH]ncc45)nc(N4CCOCC4)c3s2)CC1 [pictilisib]
# Outline: as §1
# Sequence of UniProt O75390 (O75390 whole entry, looked up): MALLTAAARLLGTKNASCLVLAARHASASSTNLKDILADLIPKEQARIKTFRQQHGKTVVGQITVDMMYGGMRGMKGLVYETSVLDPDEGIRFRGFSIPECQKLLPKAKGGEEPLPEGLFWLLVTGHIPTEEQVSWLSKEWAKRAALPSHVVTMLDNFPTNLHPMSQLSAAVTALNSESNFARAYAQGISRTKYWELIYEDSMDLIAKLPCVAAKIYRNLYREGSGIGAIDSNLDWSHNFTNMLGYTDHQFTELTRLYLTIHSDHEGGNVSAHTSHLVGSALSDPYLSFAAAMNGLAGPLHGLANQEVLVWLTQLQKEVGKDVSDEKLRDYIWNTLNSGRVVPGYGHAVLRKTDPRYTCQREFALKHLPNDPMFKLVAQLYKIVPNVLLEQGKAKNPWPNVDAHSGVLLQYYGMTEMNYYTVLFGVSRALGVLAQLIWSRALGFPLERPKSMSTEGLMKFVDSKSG
# Sequence of UniProt Q8IX12 (Q8IX12 whole entry, looked up): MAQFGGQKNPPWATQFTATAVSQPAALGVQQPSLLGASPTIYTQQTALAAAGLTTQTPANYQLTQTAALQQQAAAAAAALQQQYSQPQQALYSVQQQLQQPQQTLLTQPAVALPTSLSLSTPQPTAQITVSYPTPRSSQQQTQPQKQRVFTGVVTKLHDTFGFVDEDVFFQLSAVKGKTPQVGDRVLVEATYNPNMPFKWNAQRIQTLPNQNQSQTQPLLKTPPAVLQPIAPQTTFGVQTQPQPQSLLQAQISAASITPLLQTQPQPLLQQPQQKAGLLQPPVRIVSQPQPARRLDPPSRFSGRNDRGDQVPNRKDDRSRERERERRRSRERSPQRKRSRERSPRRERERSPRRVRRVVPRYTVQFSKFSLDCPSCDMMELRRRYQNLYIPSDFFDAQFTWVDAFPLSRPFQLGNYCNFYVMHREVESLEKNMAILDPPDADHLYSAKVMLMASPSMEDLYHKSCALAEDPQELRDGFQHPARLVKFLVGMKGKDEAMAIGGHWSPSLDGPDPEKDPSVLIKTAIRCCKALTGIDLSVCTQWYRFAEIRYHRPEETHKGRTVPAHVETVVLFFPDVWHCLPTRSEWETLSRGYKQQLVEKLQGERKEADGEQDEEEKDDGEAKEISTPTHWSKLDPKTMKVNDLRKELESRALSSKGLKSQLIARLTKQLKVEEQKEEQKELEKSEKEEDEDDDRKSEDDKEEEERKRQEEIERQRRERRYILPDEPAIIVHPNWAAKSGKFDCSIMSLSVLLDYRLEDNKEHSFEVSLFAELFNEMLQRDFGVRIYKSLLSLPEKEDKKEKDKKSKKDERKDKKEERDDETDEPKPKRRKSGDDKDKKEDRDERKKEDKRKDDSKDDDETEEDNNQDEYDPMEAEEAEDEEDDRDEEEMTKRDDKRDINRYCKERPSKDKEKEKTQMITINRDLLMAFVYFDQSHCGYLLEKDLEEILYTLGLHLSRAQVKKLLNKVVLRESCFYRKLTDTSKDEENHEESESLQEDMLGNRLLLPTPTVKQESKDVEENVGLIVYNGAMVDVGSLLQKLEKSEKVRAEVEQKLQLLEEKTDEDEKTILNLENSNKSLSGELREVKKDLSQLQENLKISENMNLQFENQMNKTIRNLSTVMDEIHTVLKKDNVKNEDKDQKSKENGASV
# Sequence of UniProt Q9P031 (Q9P031 whole entry, looked up): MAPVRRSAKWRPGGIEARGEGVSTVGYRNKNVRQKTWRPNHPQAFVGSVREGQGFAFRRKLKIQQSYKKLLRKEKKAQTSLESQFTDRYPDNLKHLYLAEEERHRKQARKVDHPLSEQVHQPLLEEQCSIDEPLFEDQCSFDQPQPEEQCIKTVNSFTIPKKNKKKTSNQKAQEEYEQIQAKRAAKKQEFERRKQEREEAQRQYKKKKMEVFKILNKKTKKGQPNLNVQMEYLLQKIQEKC
# Sequence of UniProt Q8N1G2 (Q8N1G2 whole entry, looked up): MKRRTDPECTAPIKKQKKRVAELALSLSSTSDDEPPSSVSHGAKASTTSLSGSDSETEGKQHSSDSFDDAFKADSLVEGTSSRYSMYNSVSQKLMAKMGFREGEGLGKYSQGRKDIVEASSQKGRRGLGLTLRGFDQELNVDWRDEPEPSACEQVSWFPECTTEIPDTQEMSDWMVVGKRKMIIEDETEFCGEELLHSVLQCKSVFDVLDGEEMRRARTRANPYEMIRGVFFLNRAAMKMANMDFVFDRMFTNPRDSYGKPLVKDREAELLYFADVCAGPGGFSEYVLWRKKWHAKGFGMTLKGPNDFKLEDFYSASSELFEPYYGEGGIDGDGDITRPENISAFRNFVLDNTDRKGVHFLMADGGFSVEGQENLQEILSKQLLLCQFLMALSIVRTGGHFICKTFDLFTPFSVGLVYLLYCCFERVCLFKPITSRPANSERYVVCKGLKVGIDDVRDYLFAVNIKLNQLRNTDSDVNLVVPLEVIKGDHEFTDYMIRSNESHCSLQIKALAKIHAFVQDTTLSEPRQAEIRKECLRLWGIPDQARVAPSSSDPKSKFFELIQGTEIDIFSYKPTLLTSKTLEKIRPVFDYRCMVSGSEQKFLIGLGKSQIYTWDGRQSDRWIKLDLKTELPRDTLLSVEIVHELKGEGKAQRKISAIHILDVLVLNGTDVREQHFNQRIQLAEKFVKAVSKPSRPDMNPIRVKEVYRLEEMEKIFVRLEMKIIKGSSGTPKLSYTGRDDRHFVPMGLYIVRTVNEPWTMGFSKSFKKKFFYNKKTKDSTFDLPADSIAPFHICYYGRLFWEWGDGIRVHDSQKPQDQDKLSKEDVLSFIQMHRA
# Sequence of UniProt Q6ZU80 (Q6ZU80 whole entry, looked up): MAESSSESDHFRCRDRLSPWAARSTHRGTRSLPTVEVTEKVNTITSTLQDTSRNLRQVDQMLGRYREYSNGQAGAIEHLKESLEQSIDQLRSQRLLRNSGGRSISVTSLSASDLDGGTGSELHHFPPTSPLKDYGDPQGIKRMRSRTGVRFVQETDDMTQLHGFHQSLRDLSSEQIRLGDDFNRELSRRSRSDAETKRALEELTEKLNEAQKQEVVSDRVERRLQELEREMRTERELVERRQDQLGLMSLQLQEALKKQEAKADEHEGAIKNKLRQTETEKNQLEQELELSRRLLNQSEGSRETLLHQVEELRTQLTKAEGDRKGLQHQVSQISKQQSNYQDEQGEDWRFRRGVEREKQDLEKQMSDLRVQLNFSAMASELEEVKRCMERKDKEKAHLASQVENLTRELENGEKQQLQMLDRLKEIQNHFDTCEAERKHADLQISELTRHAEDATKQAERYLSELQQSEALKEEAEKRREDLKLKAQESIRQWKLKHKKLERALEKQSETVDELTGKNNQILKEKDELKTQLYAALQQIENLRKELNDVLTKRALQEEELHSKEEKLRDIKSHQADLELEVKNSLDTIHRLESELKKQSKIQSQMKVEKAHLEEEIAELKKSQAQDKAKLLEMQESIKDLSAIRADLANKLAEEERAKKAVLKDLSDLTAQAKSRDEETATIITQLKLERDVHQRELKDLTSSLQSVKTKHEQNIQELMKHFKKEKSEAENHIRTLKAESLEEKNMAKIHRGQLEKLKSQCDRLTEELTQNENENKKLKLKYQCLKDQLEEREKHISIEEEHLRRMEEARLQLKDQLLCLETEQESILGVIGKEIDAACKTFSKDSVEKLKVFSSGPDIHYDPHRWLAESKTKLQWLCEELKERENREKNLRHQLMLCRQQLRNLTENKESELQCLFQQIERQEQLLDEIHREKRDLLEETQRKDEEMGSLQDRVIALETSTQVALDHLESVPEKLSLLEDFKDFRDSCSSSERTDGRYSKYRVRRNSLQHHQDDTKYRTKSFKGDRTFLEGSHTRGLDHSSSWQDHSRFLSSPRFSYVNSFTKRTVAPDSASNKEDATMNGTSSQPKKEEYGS
# Sequence of UniProt O15182 (O15182 whole entry, looked up): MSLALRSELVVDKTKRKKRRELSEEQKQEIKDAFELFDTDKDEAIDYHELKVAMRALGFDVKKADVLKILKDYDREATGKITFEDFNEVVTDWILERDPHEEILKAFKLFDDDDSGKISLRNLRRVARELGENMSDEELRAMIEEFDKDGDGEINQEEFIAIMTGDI
# Sequence of UniProt Q96LT7 (Q96LT7 whole entry, looked up): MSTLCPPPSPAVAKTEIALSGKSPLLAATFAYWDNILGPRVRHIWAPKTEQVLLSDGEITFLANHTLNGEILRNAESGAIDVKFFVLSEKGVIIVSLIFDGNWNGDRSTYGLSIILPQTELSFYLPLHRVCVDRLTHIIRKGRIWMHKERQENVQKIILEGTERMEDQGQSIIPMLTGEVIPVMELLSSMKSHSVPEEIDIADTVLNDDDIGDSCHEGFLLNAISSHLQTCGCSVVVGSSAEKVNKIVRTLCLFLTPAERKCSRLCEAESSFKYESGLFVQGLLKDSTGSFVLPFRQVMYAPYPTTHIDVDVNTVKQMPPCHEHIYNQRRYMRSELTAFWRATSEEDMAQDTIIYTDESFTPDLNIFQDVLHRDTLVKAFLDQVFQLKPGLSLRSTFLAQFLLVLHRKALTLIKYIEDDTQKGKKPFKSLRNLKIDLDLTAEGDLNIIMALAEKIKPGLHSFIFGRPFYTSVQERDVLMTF
# Sequence of UniProt Q92851 (Q92851 whole entry, looked up): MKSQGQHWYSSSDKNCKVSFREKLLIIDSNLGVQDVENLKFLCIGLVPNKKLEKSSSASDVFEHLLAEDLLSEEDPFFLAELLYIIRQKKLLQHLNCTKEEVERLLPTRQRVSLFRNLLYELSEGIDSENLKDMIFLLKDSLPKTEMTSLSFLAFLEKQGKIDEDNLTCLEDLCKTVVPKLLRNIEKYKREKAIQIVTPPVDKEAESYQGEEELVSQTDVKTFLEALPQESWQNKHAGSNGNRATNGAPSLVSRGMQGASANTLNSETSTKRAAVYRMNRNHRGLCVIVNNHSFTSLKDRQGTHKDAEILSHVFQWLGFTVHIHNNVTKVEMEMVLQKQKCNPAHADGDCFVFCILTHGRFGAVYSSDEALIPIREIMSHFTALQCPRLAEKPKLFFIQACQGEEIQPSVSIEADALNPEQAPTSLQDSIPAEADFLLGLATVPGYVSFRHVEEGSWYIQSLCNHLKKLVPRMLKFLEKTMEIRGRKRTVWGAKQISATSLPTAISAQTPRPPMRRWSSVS
# Sequence of UniProt P15954 (P15954 whole entry, looked up): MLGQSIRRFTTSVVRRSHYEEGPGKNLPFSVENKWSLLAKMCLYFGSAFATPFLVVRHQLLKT
Target,log2 fold change [1],log2 fold change (filanesib),log2 fold change (zotarolimus),log2 fold change (idasanutlin),log2 fold change (alisertib),log2 fold change [2],log2 fold change (gefitinib),log2 fold change [3],log2 fold change (lapatinib),log2 fold change (pictilisib)
COCH (UniProt O43405),-0.018,0.024,-0.018,0.077,-0.063,-0.144,0.131,-0.078,0.049,0.001
COA6 isoform 2 (UniProt Q5JTJ3),0.02,-0.029,0.019,-0.052,0.002,-0.042,-0.003,0.022,-0.017,-0.006
CASP3 (UniProt P42574),0.004,-0.002,0.029,0.072,-0.103,0.025,0.002,-0.018,0.017,0.006
CCDC59 (UniProt Q9P031),0.024,0.301,-0.008,0.225,-0.124,-0.013,-0.066,-0.054,-0.034,-0.234
CDC42BPA isoform 6 (UniProt Q5VT25),-0.005,0.009,0.081,0.004,-0.04,-1.1 (active),-0.096,-0.027,0.106,0.118
CCAR1 (UniProt Q8IX12),0.018,-0.105,0.011,-0.041,-0.056,-0.02,0.027,0.014,0.003,-0.072
COPS3 (UniProt Q9UNS2),0.12,-0.035,-0.004,-0.09,-0.012,0.008,-0.031,0.052,-0.015,-0.063
CPQ (UniProt Q9Y646),-0.014,-0.05,-0.058,-0.093,-0.054,0.01,0.038,0.047,-0.014,0.027
CTBS (UniProt Q01459),-0.006,-0.038,0.002,0.018,-0.032,0.026,0.01,0.055,0.004,-0.068
CDC37L1 (UniProt Q7L3B6),-0.027,0.047,-0.057,-0.031,-0.009,-0.106,0.029,-0.037,0.034,-0.051
COPS4 (UniProt Q9BT78),0.219 (active),-0.067,0.032,-0.039,-0.054,-0.035,-0.007,0.019,0.025,-0.011
CNOT7 (UniProt Q9UIV1),-0.032,0.012,0.018,-0.008,-0.011,0.233,0.134,-0.067,-0.036,0.001
CIZ1 (UniProt Q9ULV3),0.039,0.04,-0.006,0.054,-0.042,-0.106,-0.099,0.034,0.025,0.05
CASP10 isoform 4 (UniProt Q92851),0.012,0.078,0.062,-0.049,0.009,-0.089,-0.036,-0.128,-0.047,0.079
C9orf72 (UniProt Q96LT7),-0.06,-0.054,-0.115,-0.026,0.062,-0.013,-0.034,-0.062,0.062,-0.015
COX15 (UniProt Q7KZN9),0.04,-0.046,0.005,-0.055,-0.054,-0.012,-0.001,0.052,0.001,0.071
CETN3 (UniProt O15182),-0.211,-0.026,0.041,0.068,-0.058,0.161,-0.001,0.072,-0.175,0.061
CPSF1 (UniProt Q10570),-0.042,0.164,0.095,0.053,-0.08,0.02,-0.079,0.01,0.029,-0.058
CDC123 (UniProt O75794),0.005,-0.043,-0.016,0.032,-0.048,0.024,-0.057,0.001,0.017,-0.027
CHEK1 (UniProt O14757),0.005,-0.025,-0.029,-0.041,-0.041,-0.805 (active),-0.06,0.055,-0.007,0.016
CMTR1 (UniProt Q8N1G2),-0.337 (active),0.001,-0.013,-0.052,-0.026,0.065,0.025,0.017,-0.012,0.009
CASC3 (UniProt O15234),0,0.17,-0.105,0.038,-0.051,0.16,0,-0.105,-0.077,-0.066
CCNC (UniProt P24863),-0.198,0.013,-0.026,-0.156,-0.036,–,–,0.013,–,0.079
COPS3 isoform 2 (UniProt Q9UNS2),-0.144,0.157,–,0.138,-0.008,0.321,0.005,0.083,-0.211,0.128
CCDC167 (UniProt Q9P0B6),-0.054,-0.024,-0.027,–,-0.068,-0.148,-0.021,-0.105,0.016,0.047
C19orf54 (UniProt Q5BKX5),-0.025,-0.278,0.024,-0.094,–,0.123,–,–,-0.125,0.053
COX7C (UniProt P15954),0.12,0.009,–,0.114,-0.016,-0.069,0.059,-0.053,0.008,-0.288
CS (UniProt O75390),0.012,-0.172,0.011,-0.033,-0.013,-0.139,0.041,0.059,-0.027,0.099
CEP128 (UniProt Q6ZU80),-0.269,0.031,-0.101,-0.103,0.677 (active),0.076,–,-0.381,-0.198,–
CCDC82 (UniProt Q8N4S0),-0.356,–,0.013,0,0.034,-0.013,0.052,-0.102,0.043,–
